Source: PubChem BioAssay AID1778 (Sanford-Burnham Center for Chemical Genomics, 2009)
In all, about 290,000 compounds went through this assay and about 260 (0.09%) were called active. Only a selection was taken, and actives are over-represented in it overall. Entries with a potency or affinity are not part of this list. A number with no mark means an inactive call. Rule as the data show it: active = inhibition above about 50%; inactive = the rest.

Molecular target: Kappa-type opioid receptor (Homo sapiens) (UniProt P41145)
Sequence (P41145 whole entry, looked up): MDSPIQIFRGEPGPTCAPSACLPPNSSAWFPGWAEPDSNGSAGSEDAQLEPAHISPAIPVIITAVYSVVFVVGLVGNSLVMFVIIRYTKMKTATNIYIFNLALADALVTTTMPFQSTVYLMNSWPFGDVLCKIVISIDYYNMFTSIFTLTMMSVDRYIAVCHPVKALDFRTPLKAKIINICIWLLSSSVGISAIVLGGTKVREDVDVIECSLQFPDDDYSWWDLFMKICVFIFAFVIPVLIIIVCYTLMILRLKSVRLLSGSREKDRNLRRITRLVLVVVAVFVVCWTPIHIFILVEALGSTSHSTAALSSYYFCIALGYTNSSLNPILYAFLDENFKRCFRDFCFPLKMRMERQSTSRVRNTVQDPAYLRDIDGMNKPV
Test: kappa opioid receptor blockers – cell-based, luminescence, uHTS (AID 1778)
Details: KOR beta-arrestin recruitment, antagonist mode, active compounds read high; at 10 µM unless noted

| Compound | inhibition |
| --- | --- |
| O=C(NCc1ccco1)C(=O)c1cn(CC(=O)N2CCCC2)c2ccccc12 | -7.4% |
| COc1ccc(C(=O)N/N=C/c2ccccn2)cc1OC | -42.3% |
| CCN(CCCNC(=O)C1CCN(S(=O)(=O)CC)CC1)c1ccccc1 | 17.3% |
| C=C1C(=O)O[C@@H]2C[C@@H](C)[C@@H]3C=CC(=O)[C@@]3(C)[C@@H](OC(C)=O)[C@H]12 | 26.1% |
| COc1cccc(N2C(=O)CC(N3CCN(c4ccc([N+](=O)[O-])cc4)CC3)C2=O)c1 (configuration not stated) | -48.1% [at 20 µM] |
| COc1ccc(CNC(=S)NCc2ccc(Cl)cc2)cc1OC | -4.7% |
| CSc1ccc(NC(=O)NCCCN2CCC(Cc3ccccc3)CC2)cc1 | -20.9% |
| COc1cc2c(c(OC)c1OC)-c1c(cc3c(c1OC)OCO3)[C@@H](OC(C)=O)[C@H](C)[C@H](C)C2 | 20.4% |
| COc1ccc(/C=C2\SC(=N)N(c3ccc(F)cc3)C2=O)cc1OC | -9.7% |
| O=C(CCN1C(=O)[C@@H]2Cc3ccccc3CN2C1=O)N[C@H](Cc1ccccc1)C(=O)O | -10% [at 20 µM] |
| O=C(Nc1nnc(SCc2ccc(F)cc2)s1)c1cnccn1 | -29.3% [at 20 µM] |
| Oc1c(/C=N/c2ccccn2)sc2ccccc12 | -1.9% |
| CCCC1=C(C(=O)OCC)C(c2c(C)nn(-c3ccccc3)c2Cl)C(C#N)=C(N)O1 (configuration not stated) | -61.5% |
| Oc1[nH]c2ccccc2c1C=Nc1ccc2c(c1)OCO2 | -33.1% |
| CCOC(=O)c1cnn(-c2nc3sc4c(c3c(=O)[nH]2)CCCC4)c1N | 75% (active) |
| Oc1c(CN2CCc3ccccc3C2)cc(Cl)c2cccnc12 | -4% |
| C/C=N/NC(=O)CCNC(=O)c1ccccc1 | -40% |
| CCCN(CCC)S(=O)(=O)c1ccc(C(=O)Nc2nnc(-c3cc(OC)cc(OC)c3)o2)cc1 | -91.7% |
| CCCNC(=O)COc1cccc(C(=O)NCc2ccccc2)c1 | 16.7% |
| O=C(COc1ccccc1)Nc1nnc(S(=O)(=O)N2CCCC2)s1 | -9.4% |
| O=C(CN1C(=O)S/C(=C\c2ccc(F)cc2)C1=O)NCCCn1ccnc1 | 1.3% |
| CCCCC(C(=O)OCC)C(N)Cc1ccc(F)cc1 (configuration not stated) | 65.2% (active) |
